In ChEMBL document CHEMBL3988442, “University of Dundee, Small-Polar-MMV Screening Library” (2021):
Among all 48,000 compounds or so, about 13,000 (27%) showed an effect of 50% or more. Some of the results follow.

test system: Wolbachia pipientis; experiment: Anti-Wolbachia Cell-Based Screen; assay type: functional; parameters: scale not given: in the data most compounds retested in dose-response had high values; conditions: 5 µM

Row | Structure (SMILES) | Percent Effect [%]
1 | Cc1nc(N2CCCCC2)ncc1-c1cc(=O)[nH]c(N2CCCC2)n1 | -11.82
2 | CCCN1CCC(c2nc3ccc(-c4cccc(OC)c4)cn3n2)CC1.O=C(O)C(F)(F)F | 95.04
3 | O=C(CN1CCC(c2cccc(F)c2)C1)NCc1ccco1 (configuration not stated) | -26.03
4 | CC(O)CN1CCN(C(=O)c2cccn2Cc2ccncc2)CC1 (configuration not stated) | -5.756
5 | CCOc1ncccc1CNC(=O)N1CCCC1c1cccs1 (configuration not stated) | -31.15
6 | Cc1cc(-c2cnc(N3CCSCC3)nc2-c2ccc(C)s2)on1 | 126.2
7 | Cc1noc(NC(=O)c2ccc(C)c(F)c2)n1 | 6.644
8 | COc1cccc(OCc2cc(C(=O)NC[C@H]3CCCN3)n[nH]2)c1 | -9.254
9 | Nc1cc(C(=O)NC2CCCN(CCCc3ccccc3)C2)ccn1 (configuration not stated) | 96.33
10 | Cc1noc(C)c1C(=O)NCC(O)c1ccc(F)cc1F (configuration not stated) | 3.33
11 | O=C(c1n[nH]cc1Cl)N1CCOC(Cc2cccc(C(F)(F)F)c2)C1 (configuration not stated) | 16.6
12 | CC(=O)N1CCC2(CCCN(C(=O)CCN3CCCCC3)C2)C1 (configuration not stated) | -26.8
13 | CCOCCCn1c(NC(=O)c2cc(C)no2)nc2ccccc21 | 106.1
14 | CCCc1nc(CN(CC)C(=O)c2onc3ccccc23)no1 | 89.45
15 | COCCn1ccc2c(NC(=O)c3n[nH]c4c3CCC4)cccc21 | 97.48
16 | CN(Cc1cccs1)C(=O)CN1CCCC1Cn1cncn1 (configuration not stated) | 4.485
17 | CN(Cc1ccco1)[C@@H]1CN(Cc2ccc(F)cc2)[C@@H]2CCCO[C@H]12.O=C(O)C(F)(F)F.O=C(O)C(F)(F)F | 1.532
18 | Cc1cnc(CN2CCCCC2c2nc(-c3ccccc3)no2)cn1 (configuration not stated) | 19.76
19 | Fc1ccc(CCC2CCCN(Cc3c[nH]cn3)C2)c(F)c1 (configuration not stated) | -3.071
20 | CCCn1nc(-c2nc(COC)no2)ccc1=O | -14.93
21 | O=C(CCn1cccn1)NCC(c1cccs1)N1CCCC1 (configuration not stated) | -57.56
22 | COc1ccc(C(CO)NC(=O)Nc2cccnc2)cc1 (configuration not stated) | -17.84

Row | Structure (SMILES) | Percent Effect [%]
23 | O=S(=O)(c1ccccc1)N1CCOC(Cn2ccnc2)C1 (configuration not stated) | 143.1
24 | OCCN(Cc1ccccc1)Cc1nc(-c2ccc3c(c2)OCO3)no1 | 99.41
25 | CC(C)SCC(=O)N1CCc2c(nc(N(C)C)nc2N(C)C)C1 | -6.369
26 | CCCc1nc(C)cc(NCCc2nnc(N)s2)n1 | 113
27 | Cn1cnnc1C1CCCN(C(=O)Cc2ccc3c(c2)OCCO3)C1 (configuration not stated) | 17.9
28 | CNc1cc(-c2cc(OC)c(OC)c(OC)c2)ncn1 | 63.03
29 | Cn1nnnc1SCCNC(=O)CC1CCc2ccccc21 (configuration not stated) | 1.963
30 | CN(C)Cc1cc(C2CCN(C(=O)C3CC34CCC4)CC2)nn1C.Cl (configuration not stated) | 106.1
31 | CCn1c(C)nnc1CN(C)C1CCN(Cc2sc(C)nc2C)C1 (configuration not stated) | 1.106
32 | CCNC(=O)N1CCN(C(=O)c2cc(Cl)cc3cccnc23)CC1 | -12.31
33 | CO[C@@H]1CC[C@H]2[C@H]1OCCN2Cc1ccc(F)cc1.O=C(O)C(F)(F)F | 109.6
34 | Cc1noc([C@@H]2C[C@H]3CN(Cc4scnc4C)C[C@H]3O2)n1.O=C(O)C(F)(F)F | -4.188
35 | COc1ccc(NC(=O)N2CCC3(CC2)NC(=O)CC3C(=O)O)cc1Cl (configuration not stated) | -5.291
36 | Cc1nc(C)n(CC2CCCN2c2ncnc3ccsc23)n1 (configuration not stated) | 106.3
37 | CC(c1ccccc1)N(C)CC(=O)NCCC#N (configuration not stated) | 10.46
38 | OC1CCCN(Cc2ccc(F)c3cccnc23)C1 (configuration not stated) | 11.38
39 | CS(=O)(=O)N[C@@H]1CN(Cc2ccco2)C[C@@H]2CCCO[C@@H]21.O=C(O)C(F)(F)F | 1.285
40 | COc1nc2c(cc1C(=O)NCCc1nc(C)c(C(=O)O)s1)CCC2 | -5.377
41 | COC(=O)CCC(=O)N1CCC2(CN(Cc3ccc(Cl)cc3)C2)C1 | 100.4
42 | O=C(CC1CC1)N1CCC2(CC1)C(=O)NCCN2Cc1ccccc1 | -11.42
43 | c1ccc(OCc2noc(CN3CCC(N4CCSCC4)CC3)n2)cc1 | -5.795
44 | CCCC(=O)N1CCC(c2cc3cccnc3c(O)n2)CC1 | 125.1

Row | Structure (SMILES) | Percent Effect [%]
45 | COCC(=O)N1CCC2(CC1)COCCN2CCN(C)C.O=C(O)C(F)(F)F.O=C(O)C(F)(F)F | -13.01
46 | CN(C)[C@@H]1CCN(C(=O)NC2CCCC2)[C@H]1Cc1ccncc1.O=C(O)C(F)(F)F.O=C(O)C(F)(F)F | -4.406
47 | Cc1cnn(CCNCCCOc2ccc(C#N)cc2)c1 | 4.876
48 | O=C1CN(c2ccc(CNC(=O)c3ccc[nH]3)cc2F)CCN1 | 1.628
49 | COc1ccc(CCN2CCCC(Cn3nc(C)nc3C)C2)cc1 (configuration not stated) | 9.645
50 | CCOC(=O)c1coc(N2CCN(Cc3ccc(C)cc3)C(=O)C2)n1 | -18.23
51 | Cc1cc(CC(=O)NC2CCCN(c3ccccc3Cl)C2=O)n[nH]1 (configuration not stated) | 103.5
52 | Cc1ccc(CN2CCN(Cc3ccncc3)[C@@H]3CS(=O)(=O)C[C@@H]32)cc1 | 9.085
53 | COc1ccc(CN2CCO[C@H]3CN(C(=O)C4CC4)CC[C@H]3C2=O)cc1 | -3.017
54 | Cc1cc(C)n(CC2CN(Cc3nc(C)c(C)o3)CCO2)n1 (configuration not stated) | 127.2
55 | Cc1cnc(CNC(=O)c2cc3c(s2)CCN3S(C)(=O)=O)cn1 | -3.088
56 | Cc1ccsc1CN(C)c1cc(N2CCOCC2)ncn1 | -30.66
57 | CNC(=O)C1Cc2ccccc2CN1CCC#N (configuration not stated) | -3.828
58 | CC1c2ncc(CN3CCN(C)CC3)n2CCN1Cc1ccsc1.O=C(O)C(F)(F)F.O=C(O)C(F)(F)F.O=C(O)C(F)(F)F (configuration not stated) | 104.7
59 | NCC1CCCCN1Cc1cc(O)c2cccc(F)c2n1 (configuration not stated) | -47.52
60 | O=C1CC(C(=O)O)C2(CCN(C(=O)NCc3ccc(Cl)cc3)CC2)N1 (configuration not stated) | 6.317
61 | COc1ccc(OC)c2c(C)cc(N(CCO)CCO)nc12 | -7.73
62 | CNC(=O)c1cccc(NC(=O)NC(C)c2cc(C)oc2C)c1C (configuration not stated) | -16.36
63 | CCc1noc(CS(=O)(=O)CC=C(C)C)n1 | -4.555
64 | COc1ccc(NC(=O)CCC2CCCN(Cc3ncon3)C2)c(C)c1 (configuration not stated) | 0.05921
65 | CCC1c2cccn2CCN1S(=O)(=O)N1CCOCC1 (configuration not stated) | 79.2
66 | Cc1cccnc1CN1CC[C@H](Oc2cccc(F)c2)[C@@](C)(O)C1 | 112.2

Row | Structure (SMILES) | Percent Effect [%]
67 | CS(=O)(=O)CCNCc1ccc(OCc2ccncc2)cc1 | 4.954
68 | CCC(O)CN(CC(=O)Nc1cc(C)no1)c1ccccc1 (configuration not stated) | 5.147
69 | O=C(O)C(F)(F)F.O=C(c1cc[nH]n1)N1CC[C@@H]2CN(Cc3ccncc3)S(=O)(=O)[C@@H]2CC1 | -5.267
70 | Cc1cnc(C(=O)NCC2CCOc3ccccc3C2)cn1 (configuration not stated) | -13.56
71 | CCOc1ccc2ccccc2c1CNCC1CCNCC1.Cl.Cl | 8.229
72 | O=C(NC1CCCN(CCCc2ccccc2)C1)c1ccc(Cl)s1 (configuration not stated) | 85.82
73 | Cn1cc(NC(=O)c2cccc(C(F)(F)F)c2)c(=O)n(C)c1=O | -3.646
74 | Cc1n[nH]c(C)c1NC(=O)CN1CCOC(Cn2cccn2)C1 (configuration not stated) | 4.084
75 | CN(C)Cc1nc(C(C)(C)NC(=O)c2ccc3ccccc3c2)no1 | -5.67
76 | CN(C)C1CCCN(C(=O)NCCC(C)(C)C)C1 (configuration not stated) | -10.25
77 | CCOCCCNC(=O)N(C)Cc1ccc(SC)c(OC)c1 | 10.44
78 | Cc1nnc(CN2CCCC2c2ccc3c(c2)OCCCO3)n1C (configuration not stated) | -16.28
79 | CN(C)CC1(O)CCN(C(=O)Cc2ccc3ccccc3c2)C1 (configuration not stated) | 131.3
80 | Cc1nccn1C1CCCN(C(=O)c2cccc3c2OCO3)C1 (configuration not stated) | 116.3
81 | O=C(NC[C@H]1OC[C@@H](NC2CCC(F)(F)CC2)[C@@H]1O)C1CCCC1 | 8.921
82 | c1ccc2nc(N3CCCC3c3nnc4n3CCCCC4)cnc2c1 (configuration not stated) | 231.1
83 | CSCCC(NC(N)=O)C(=O)NCc1cnn(-c2ccccc2)c1 (configuration not stated) | -24.8
84 | CN(CCO)Cc1nnc(C2CCN(C(=O)C(C)(C)C)CC2)n1C | 1.717
85 | O=C(Cn1cnnn1)Nc1ccc(F)cc1OCC1CC1 | 11.02
86 | CN(C)CC(=O)N1CCc2ncnc(-c3cncnc3)c2CC1.O=C(O)C(F)(F)F | 2.289
87 | Cc1cnccc1N1CCN(C(=O)CCCN2CCCCC2)CC1 | -8.637
88 | CS(=O)(=O)N1CCC(C(=O)Nc2nnc(C(F)(F)F)[nH]2)CC1 | 11.43

Row | Structure (SMILES) | Percent Effect [%]
89 | c1ncc(-c2cn(CCSc3cnn[nH]3)nn2)cn1 | -12.65
90 | CCCN1CCCC2(CCN(c3nc(C)nc4ccsc34)C2)C1=O (configuration not stated) | -5.221
91 | CCOCc1ncn2c1CN(C(=O)Nc1ccc(CC)cc1)CC2 | 108
92 | Cn1nc(C(=O)NC2CC(C)(C)NC(C)(C)C2)cc1NC(=O)C1CC1 | -0.3555
93 | CCCc1nc(C(C)(C)NC(=O)c2ccnn2C)no1 | 9.786
94 | Cc1occc1C(=O)N1CCCN(Cc2cnn(C(C)C)c2)CC1 | -5.086
95 | CCN(CC(=O)NC(C)C)C(=O)C(C)(C)c1ccc2c(c1)OCCO2 | -2.563
96 | CCOCC(=O)N1CSCC1C(=O)N(C)Cc1ccco1 (configuration not stated) | 113.6
97 | CS(=O)(=O)N1CCCC(C(=O)Nc2cnn(Cc3ccc(Cl)cc3)c2)C1 (configuration not stated) | 106.8
98 | Cn1nccc1CCNC(=O)[C@H]1CNC[C@H](C(=O)N2CCCC2)C1 | 89.07
99 | CCc1nc(CCn2cc(-c3nccn3C)nn2)no1 | -10.63
100 | F[C@@H]1CN(Cc2ccccc2)C[C@@H]1OCc1nc2ccccc2[nH]1 | -3.249
101 | Cc1ccc2nc(C3CCCN3Cc3scnc3C)[nH]c2c1 (configuration not stated) | -7.773
102 | Cc1cc(C(=O)N2C[C@@H]3COC[C@]3(CN(C)C)C2)sc1C.O=C(O)C(F)(F)F | -22.46
103 | Cc1ccc2c(n1)N(CCN(C)C)CCN(Cc1c(C)noc1C)C2.O=C(O)C(F)(F)F.O=C(O)C(F)(F)F.O=C(O)C(F)(F)F | 11.23
104 | OC1CCCOC12CCN(Cc1nnc(-c3cccnc3)o1)CC2 (configuration not stated) | -12.47
105 | Cn1nccc1C1CCN(CC(O)c2cccc(F)c2)CC1 (configuration not stated) | -0.7122
106 | O=C(NCCNc1ncccn1)c1cnc(-c2ccccc2)nc1 | 9.369
107 | CCN(CC)C1CCN(C(=O)c2cc3cc(C)cc(C)c3nc2C)CC1.Cl | 152.2
